CYP2C9 inh = blocks human cytochrome P450 2C9; P11712; CYP2C9 Supersomes, luciferin-H conversion, luminescence; inhibition, % at 5 µM; 96,000 compounds, 20% hits; AID 777;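 active means blocking of liver enzyme CYP2C9 beyond about 50% at 5 µM, limit read from the data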
Target sequence (P11712 whole entry, looked up): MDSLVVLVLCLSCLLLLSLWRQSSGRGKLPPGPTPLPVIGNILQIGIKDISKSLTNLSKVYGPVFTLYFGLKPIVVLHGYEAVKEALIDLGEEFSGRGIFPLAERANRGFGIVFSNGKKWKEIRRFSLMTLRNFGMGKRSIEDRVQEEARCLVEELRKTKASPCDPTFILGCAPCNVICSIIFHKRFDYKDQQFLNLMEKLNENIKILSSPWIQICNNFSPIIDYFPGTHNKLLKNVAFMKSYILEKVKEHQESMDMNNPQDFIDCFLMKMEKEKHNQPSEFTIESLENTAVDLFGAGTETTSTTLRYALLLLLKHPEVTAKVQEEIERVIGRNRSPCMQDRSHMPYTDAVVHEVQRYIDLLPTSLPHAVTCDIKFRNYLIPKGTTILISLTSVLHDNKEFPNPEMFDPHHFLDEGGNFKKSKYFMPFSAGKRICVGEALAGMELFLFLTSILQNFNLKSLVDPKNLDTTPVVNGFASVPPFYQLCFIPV
CYP2C9 act = increases human cytochrome P450 2C9 activity; P11712; recombinant CYP2C9, luciferin-H conversion, luminescence; stronger effect = higher value; factor 1 = untreated enzyme, 0 = blocked; activation factor at 5 µM; 96,000 compounds, 1.4% hits;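 active means activation factor of 2 or more for CYP2C9 at a 5 µM dose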;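 further: 0 = sulfaphenazole-blocked wells and 1 = vehicle-only wells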
CYP2C19 inh = inhibitors of human CYP2C19 | 96,000 compounds, 21% hits | P33261 | AID 778 | CYP2C19 Supersomes, luciferin-H EGE luminescence, 30 min | inhibition, % at 5 µM;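 active means CYP2C19 inhibition above a set limit at 5 µM in the primary screen, cut at about 50% in these data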;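 further: plate controls were negative control wells for no effect and 2.5 mM tranylcypromine positive control for full effect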
EphB4 antag = blocks human EphB4 binding to ephrin-B2; P54760; EphB4 LBD / TNYL-RAW-Alexa532 peptide, fluorescence polarization; inhibition, % at 7 µM; 97,000 compounds, 0.15% hits; AID 720;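 active means inhibition above the screen-wide mean inhibition plus 3 SD, cut at about 15% in these data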;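 further: 0% = DMSO wells and 100% = excess unlabeled TNYL-RAW peptide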
CYP2C19 activ = increases human CYP2C19 enzyme activity | activation factor at 5 µM | 96,000 tested, under 10 active | recombinant CYP2C19, luciferin-H EGE luminescence; stronger effect = higher value; 0 = fully inhibited enzyme, 1 = untreated enzyme;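 active means activation factor of at least 2 at 5 µM in the primary screen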;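 further: 0 = wells with 2.5 mM tranylcypromine and 1 = vehicle-only wells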
The depositor's hits bear a star; . = no result shown. A selection: hits, their analogues and other compounds. The true share with any hit is near 27%.

SMILES | CYP2C9 inh | CYP2C9 act | CYP2C19 inh | EphB4 antag | CYP2C19 activ
O=CN(/C=C1\Sc2ccccc2C1=O)Cc1ccccc1 | 56* | 0.4 | -2 | -3 | 1
COc1cccc(CN2CCN(S(=O)(=O)c3ccc(Br)cc3)CC2)c1 | 61* | 0.4 | 86* | -1 | 0.1
COc1ccc(CCNC(=O)C2CC(c3c(Cl)cccc3Cl)=NO2)cc1 (configuration not stated) | 33 | 0.7 | 48 | -7 | 0.5
CCC(Oc1ccccc1)C(=O)Nc1ccccc1OC (configuration not stated) | 4 | 1 | 38 | -4 | 0.6
Cc1ccc(NC(=S)NCc2ccc3c(c2)OCO3)c(C)c1 | 29 | 0.7 | 90* | 0 | 0.1
Cc1ccc(N/C=C(/C#N)c2ccsc2)cc1C | 5 | 1 | 27 | 8 | 0.7
COc1cccc(NC(=S)NCCC(c2ccccc2)c2ccccc2)c1 | 68* | 0.3 | 55* | -7 | 0.4
CC1CCCCC1NC(=O)CN1C(=O)NC(Cc2ccccc2)(Cc2ccccc2)C1=O (configuration not stated) | 20 | 0.8 | 60* | 1 | 0.4
CCN(c1cccc(C)c1)c1nc2ccsc2c(=O)s1 | 87* | 0.1 | 65* | -2 | 0.3
Cc1ccc(N(Cc2ccccc2F)S(C)(=O)=O)cc1C | 73* | 0.3 | 98* | 3 | 0
CCn1c(COc2ccc(C)cc2)nnc1SCc1nc2ccccc2[nH]1 | 45 | 0.6 | 29 | 2 | 0.7
Cc1cc(Cl)ccc1OC(C)C(=O)Nc1ccc(S(=O)(=O)Nc2cnc3ccccc3n2)cc1 (configuration not stated) | 88* | 0.1 | -4 | 6 | 1
Cc1nn(-c2ccccc2)c2c1C(c1ccc(F)cc1F)C(C#N)=C(N)O2 (configuration not stated) | 82* | 0.2 | 68* | 4 | 0.3
CCCc1nc(SCC(=O)N2CCc3ccccc32)c2c(=O)n(C)c(=O)n(C)c2n1 | 50* | 0.5 | 11 | . | 0.9
O=C(Nc1cccc(O)c1)c1cc(-c2ccco2)on1 | -104 | 2* | 16 | 5 | 0.8
Cc1csc(NC(=O)CN(C)S(=O)(=O)c2cccc3cccnc23)n1 | 84* | 0.2 | 91* | -4 | 0.1
Cc1ccc(-c2nnn(CC(=O)N(CC(=O)NCC3CCCO3)c3ccccc3)n2)o1 (configuration not stated) | 11 | 0.9 | 18 | -7 | 0.8
O=C(CSc1nnc(CNc2ccc(F)cc2)o1)N1c2ccccc2Sc2ccccc21 | 53* | 0.5 | 35 | 7 | 0.6
CCC(=O)N(C)/C=C1\Sc2ccccc2C1=O | 10 | 0.9 | 20 | 4 | 0.8
CCOC(=O)C1CCN(C(c2cccs2)c2sc3nc(C)nn3c2O)CC1 (configuration not stated) | -3 | 1 | 65* | . | 0.3
CC(=O)CCc1c(C)[nH]c2ccccc2c1=O | -117 | 2.2* | -7 | -2 | 1.1
Cc1ccc(-c2cc(C(=O)NCc3cnn(C)c3C)c3cc(Br)ccc3n2)cc1 | 63* | 0.4 | 13 | 4 | 0.9
Cc1ccc(-n2c(N)c(C(=O)N3CCCCC3)sc2=S)cc1 | 26 | 0.7 | 67* | -3 | 0.3
COc1ccccc1CNC(=O)C1CC(c2ccc([N+](=O)[O-])cc2)=NO1 (configuration not stated) | -25 | 1.2 | 32 | 3 | 0.7
Cc1nc2oc3c(NCc4ccccc4)ncnc3c2c2c1COC(C)(C)C2 | 31 | 0.7 | 19 | -2 | 0.8
SMILES | CYP2C9 inh | CYP2C9 act | CYP2C19 inh | EphB4 antag | CYP2C19 activ
O=C(CN1C(=O)C2C3C=CC(C3)C2C1=O)NCCc1ccccc1 (configuration not stated) | 21 | 0.8 | 33 | -3 | 0.7
COC(=O)CSc1ncccc1-c1nc2ccccc2[nH]1 | 43 | 0.6 | 59* | 1 | 0.4
COc1ccc(C2(C(=O)NC(C)C)CCCC2)cc1OC | 13 | 0.9 | 16 | -4 | 0.8
COc1ccc(C(NC(=O)c2ccc(-c3ccccc3)cc2)c2ccccc2)cc1 (configuration not stated) | 0 | 1 | 9 | 1 | 0.9
COc1cccc2c3c(c(C)nc12)CC(C)O3 (configuration not stated) | 9 | 0.9 | -4 | -9 | 1
O=C(Nc1ccccc1)N1CCN(c2ccc(C(F)(F)F)cn2)CC1 | 24 | 0.8 | 29 | 4 | 0.7
